We go through 17 compounds from PubChem BioAssay (NCATS).

Where “and” joins values, the source holds several entries; their conditions need not be identical. Identical values can stand only once. Values without a mark were called inactive. Inconclusive results are not listed. Calls of active or inactive are those of the source. Unless noted, calls come from the whole dose curve.

Assay [1] addresses Cytochrome P450 1A2 (Homo sapiens) (UniProt P05177). In words: p450-cyp1a2 (AID 410).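 For activity change, negative = inhibition: -100% = full effect of reference inhibitor.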 Note: potency is the fitted concentration of half-maximal effect. An outline of the steps:
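Human CYP1A2 (20nM) demethylated Luciferin-ME at its Km (100uM) in 100mM KPO4. After 10 min compound preincubation, NADPH regeneration ran the reaction 60 min at room temperature. Luciferin was read by luminescence, normalized to 57 uM furafylline.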

Assay [2] has as its target Glucocorticoid receptor (Homo sapiens) (UniProt P04150). In words: GR-GFP Redistribution (AID 450;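 active = compounds whose dose series gives a full or clear partial fitted curve of increased nuclear translocation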; note: potency is the fitted concentration of half-maximal effect). As to conditions: U2OS GR-GFP nuclear translocation, laser cytometry, 2 h.
For assay [3] the target is unchanged. The assay is described as follows: GR-EFC Redistribution (AID 451). Note: potency is the fitted concentration of half-maximal effect. As to conditions: CHO-K1 GR-EFC translocation, beta-gal luminescence, 2 h. An outline of the steps: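 Translocation of GR-ED fusion to nuclear EA restores b-gal, read by luminescence after 1 h room-temperature detection. Engineered CHO-K1 biosensor cells, 1,000/well, exposed 2 h at 37 C to titrations up to 46 uM final.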

A short description of assay [4]: AP1 Signaling Pathway (AID 357; active = well fitted curve in either direction with a large enough effect, not every such curve was filed as active; note: % is set by controls: 0 for no effect and ±100 for the full control effect). The settings on record: ME-180 AP-1-bla reporter, EGF-induced, beta-lactamase ratio, 5 h. An outline of the steps: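 ME-180 cells with beta-lactamase reporter under AP-1 response element, stimulated with EC50 EGF; compounds tested in titration series, 5 h at 37 °C. CCF4 substrate added 2.5 h at room temperature; 460/530 nm emission ratio gave %activity and AC50.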

Assay [5] is described as follows: Stat Signaling Pathway (AID 446; active = well fitted curve in either direction with a large enough effect, not every such curve was filed as active;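 note: ME-180 cervical cancer cells given 40 pM IL-6 alongside compound; SIE-controlled beta-lactamase reporter measured as 460/530 nm FRET emission ratio; % is set by controls: 0 for no effect and ±100 for the full control effect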). The settings on record: ME-180 SIE beta-lactamase reporter, IL-6 stimulated, 5 h. The essentials: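 ME-180 cells carrying a SIE-driven beta-lactamase reporter are stimulated with 40 pM IL-6 for 5 h at 37C in the presence of compound. The 460/530 nm FRET substrate ratio is read after 2.5 h at RT. Data are normalised to 300 pM IL-6 and to 125 nM JAK inhibitor controls.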

Assay [6] in a line: Cell Viability - BJ (AID 421).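 Note: potency is the fitted concentration of half-maximal effect; cells exposed to compound for 40 hours at 37 °C before readout.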 The settings on record: BJ fibroblast viability, qHTS. The essentials: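 Normal human BJ foreskin fibroblasts, 1500/well in complete medium, treated 40 hr at 37 °C. Cellular ATP by CellTiter-Glo luminescence; normalized to DMSO and 100 uM tamoxifen, AC50 from Hill fit.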
A short description of assay [7]: Cell Viability - Jurkat (AID 426;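 active = dose-dependent loss of cell ATP signal giving a full or clear fitted curve, ranked by lower potency value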; note: potency is the fitted concentration of half-maximal effect). The settings on record: qHTS. The essentials: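 Jurkat (clone E6-1, human T-cell leukemia) cells, 5000/well in complete medium, were exposed to compound for 40 hr at 37 °C. Viability was read as intracellular ATP by CellTiter-Glo luminescence; AC50 came from Hill fits of concentration-response data.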
The nature of assay [8]: Cell Viability - Hek293 (AID 427;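 active = compounds whose dose-response curve shows a full or clear partial loss of cell viability, called from curve shape rather than a numeric limit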;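 note: potency is the fitted concentration of half-maximal effect; cells exposed to compound for 40 hours at 37 °C before reading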). As to conditions: qHTS. The essentials:
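HEK293 cells in complete medium were exposed to compound for 40 hr at 37 °C, then cellular ATP was read by CellTiter-Glo luminescence. Data were normalized to DMSO (basal) and 100 uM tamoxifen (100% inhibition), and AC50 came from Hill fits.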

A short description of assay [9]: Cell Viability - HepG2 (AID 433).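 Note: potency is the fitted concentration of half-maximal effect; potency for ATP loss meaning cytotoxicity.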 The settings on record: qHTS. An outline of the steps: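 ATP luminescence (CellTiter-Glo) after 40 h compound exposure, 37 °C, HepG2, 1500 cells/well, complete medium. Normalized: DMSO = basal, 100 uM tamoxifen = 100% inhibition. AC50 via standard Hill equation.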
Assay [10] is described as follows: Cell Viability - MRC5 (AID 434).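 Note: potency is the fitted concentration of half-maximal effect; potency reflects cytotoxicity seen as loss of intracellular ATP.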 The settings on record: MRC5 lung fibroblast viability, qHTS. The essentials:
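qHTS cytotoxicity in human lung fibroblast MRC5 cells; 40 hr treatment, 37 °C; cellular ATP by luciferase luminescence; DMSO = 0%, 100 uM tamoxifen = 100% inhibition; Hill-fit AC50.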

Assay [11] in a line: Cell Viability - SK-N-SH (AID 435). Note: potency is the fitted concentration of half-maximal effect. As to conditions: SK-N-SH neuroblastoma cell viability qHTS. An outline of the steps:
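CellTiter-Glo ATP luminescence, 20 min RT read; cells pre-plated 5 hr, compound 40 hr at 37 °C, 1500 cells/well, complete medium. Normalized DMSO = 0, 100 uM tamoxifen = 100% inhibition; Hill-fit AC50.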

Assay [12] can be described thus: Cell Viability - N2a (AID 540; active = well fitted curve in the direction sought with a large enough effect; an effect the other way counts as inactive or inconclusive;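 note: plate controls were DMSO alone for no effect and tamoxifen control for full effect; nearly all actives have a fitted effect of over 45% in size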). An outline of the steps: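 Mouse neuroblastoma N2a cells (1500/well) were preincubated 5 hr at 37 °C, then exposed to compounds for 40 hr at 37 °C in complete medium. Viability was read as intracellular ATP by CellTiter-Glo luminescence; AC50 from Hill fits.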
The nature of assay [13]: Cell Viability - NIH 3T3 (AID 541; active = well fitted curve in the direction sought with a large enough effect; an effect the other way counts as inactive or inconclusive;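 note: plate controls were DMSO alone for no effect and tamoxifen positive control for full effect; nearly all actives have a fitted effect of over 25% in size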). The essentials:
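NIH 3T3 mouse embryo fibroblasts (1000 cells/well) were plated in complete medium and treated with compound for 40 hr at 37 °C. Viability was read as intracellular ATP by CellTiter-Glo luminescence; AC50 values came from Hill-equation fits of concentration-response data.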

Assay [14] is described as follows: Cell Viability - HUV-EC-C (AID 542; active = well fitted curve in the direction sought with a large enough effect; an effect the other way counts as inactive or inconclusive; note: % is set by controls: 0 for no effect and ±100 for the full control effect; nearly all actives have a fitted effect of over 35% in size). The essentials:
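HUV-EC-C normal human vascular endothelial cells, 1000 cells/well, pre-incubated 5 hr at 37 °C, then exposed to compounds for 40 hr at 37 °C in complete medium. Viability measured as intracellular ATP by CellTiter-Glo luminescence; AC50 from Hill fits.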

The nature of assay [15]: Cell Viability - H-4-II-E (AID 543; active = well fitted curve in the direction sought with a large enough effect; an effect the other way counts as inactive or inconclusive; note: % is set by controls: 0 for no effect and ±100 for the full control effect; nearly all actives have a fitted effect of over 35% in size). An outline of the steps: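 Rat hepatoma H-4-II-E cells (1500/well) were plated, incubated 5 hr at 37 °C, then exposed to compounds for 40 hr at 37 °C. Cellular ATP was read by CellTiter-Glo luminescence; AC50 came from Hill-equation fits of concentration-response data.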
Assay [16] is described as follows: Cell Viability - SH-SY5Y (AID 544; active = well fitted curve in the direction sought with a large enough effect; an effect the other way counts as inactive or inconclusive;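 note: 0% = DMSO alone and -100% = 100 µM tamoxifen; nearly all actives have a fitted effect of over 55% in size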). The essentials:
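Human neuroblastoma SH-SY5Y cells (1500/well) in complete medium were exposed to compounds for 40 hr at 37 °C; intracellular ATP was then quantified by CellTiter-Glo luminescence after 20 min at room temperature. AC50 came from Hill-equation concentration-response fits.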

A short description of assay [17]: Cell Viability - Renal Proximal Tubule (AID 545; active = well fitted curve in the direction sought with a large enough effect; an effect the other way counts as inactive or inconclusive;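 note: 0% = DMSO only and -100% = 100 µM tamoxifen; nearly all actives have a fitted effect of over 40% in size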). An outline of the steps:
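Rat kidney proximal tubule cells, freshly isolated; 1000 cells/well, 5 hr settle, compound 40 hr 37 °C. CellTiter-Glo 20 min RT, luminescence read. AC50 by standard Hill fit.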

A short description of assay [18]: Cell Viability - Mesenchymal (AID 546; active = well fitted curve in the direction sought with a large enough effect; an effect the other way counts as inactive or inconclusive;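 note: cells exposed to compound for 40 hours before reading; 0% = DMSO only and -100% = 100 µM tamoxifen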). An outline of the steps: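 AC50 values reflect the drop in intracellular ATP in a human kidney mesenchymal line derived from normal glomeruli. Treatment lasts 40 hr at 37 °C in complete medium, and the signal comes from CellTiter-Glo luminescence.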
A short description of assay [19]: Cellular Toxicity (caspase-3) HepG2 (AID 654; active = well fitted curve in the direction sought with a large enough effect; an effect the other way counts as inactive or inconclusive;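 note: cells exposed to compound for 16 hours before reading; 0% = DMSO alone and 100% = caspase signal from 100 µM tamoxifen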). An outline of the steps:
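HepG2 cells (1500/well) in complete medium were treated with compounds for 16 hr at 37 °C. Caspase-3/7 activity was then read as luminescence from peptide-aminoluciferin cleavage. AC50 came from Hill fits, normalized to DMSO and 100 uM tamoxifen.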

Assay [20] is described as follows: NFAT Signaling Pathway (AID 444; active = well fitted curve in either direction with a large enough effect, not every such curve was filed as active;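 note: carbachol stimulus at about its EC50 of 1 µM final; % is set by controls: 0 for no effect and ±100 for the full control effect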). The settings on record: Jurkat NFAT-bla M1, carbachol, beta-lactamase ratio, 5 h. The essentials: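 Read-out: CCF4 FRET ratio (460 nm/530 nm) after 1 h RT dye loading, used for %activity and AC50 from titration series. Cells: Jurkat NFAT-β-lactamase/M1 line, treated with compound plus 1 uM carbachol for 5 h, 37 °C.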

Chain of Glucocorticoid receptor (Homo sapiens) (P04150 whole entry, looked up, the tested form may be a part): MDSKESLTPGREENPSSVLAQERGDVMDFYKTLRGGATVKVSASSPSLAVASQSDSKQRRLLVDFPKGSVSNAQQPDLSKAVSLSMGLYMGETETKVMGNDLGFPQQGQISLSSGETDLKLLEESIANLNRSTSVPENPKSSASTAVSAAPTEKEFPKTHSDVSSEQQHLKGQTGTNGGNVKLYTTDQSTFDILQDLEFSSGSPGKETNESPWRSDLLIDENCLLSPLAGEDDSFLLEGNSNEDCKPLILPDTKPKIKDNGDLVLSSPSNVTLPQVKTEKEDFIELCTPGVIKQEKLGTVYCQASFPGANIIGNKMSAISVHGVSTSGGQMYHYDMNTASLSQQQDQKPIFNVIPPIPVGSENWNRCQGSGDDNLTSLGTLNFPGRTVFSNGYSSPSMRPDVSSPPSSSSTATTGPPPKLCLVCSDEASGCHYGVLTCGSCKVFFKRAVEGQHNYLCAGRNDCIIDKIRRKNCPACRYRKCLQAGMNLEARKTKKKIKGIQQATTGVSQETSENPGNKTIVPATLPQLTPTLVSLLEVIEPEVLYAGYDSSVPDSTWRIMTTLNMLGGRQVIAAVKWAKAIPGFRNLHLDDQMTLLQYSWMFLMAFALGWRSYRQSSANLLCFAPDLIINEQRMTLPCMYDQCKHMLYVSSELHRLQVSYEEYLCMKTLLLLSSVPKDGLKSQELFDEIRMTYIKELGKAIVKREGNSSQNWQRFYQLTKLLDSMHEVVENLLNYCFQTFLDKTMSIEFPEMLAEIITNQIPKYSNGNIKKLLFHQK
Chain of Cytochrome P450 1A2 (Homo sapiens) (P05177 whole entry, looked up): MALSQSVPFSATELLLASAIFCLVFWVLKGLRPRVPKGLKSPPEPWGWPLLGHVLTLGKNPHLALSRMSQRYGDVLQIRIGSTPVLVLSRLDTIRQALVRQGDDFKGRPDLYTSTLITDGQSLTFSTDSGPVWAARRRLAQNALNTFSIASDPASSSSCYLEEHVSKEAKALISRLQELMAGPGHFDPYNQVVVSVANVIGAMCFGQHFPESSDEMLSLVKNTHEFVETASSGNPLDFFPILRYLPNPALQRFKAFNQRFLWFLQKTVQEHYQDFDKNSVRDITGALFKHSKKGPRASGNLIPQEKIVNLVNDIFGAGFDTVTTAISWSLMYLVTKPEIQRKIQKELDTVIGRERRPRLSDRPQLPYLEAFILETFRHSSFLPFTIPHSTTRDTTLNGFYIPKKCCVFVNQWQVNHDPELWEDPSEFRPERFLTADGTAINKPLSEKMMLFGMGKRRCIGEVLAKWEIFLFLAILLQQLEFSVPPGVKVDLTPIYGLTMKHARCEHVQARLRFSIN

With `O=c1c(O)c(-c2ccc(O)c(O)c2)oc2cc(O)ccc12`, the Potency was 1.58 µM (active) and 2.51 µM (active) in assay [1]; over 46 µM in assay [2]; over 46 µM in assay [3].
For `CCOC(=O)C1=C(C)NC(=S)NC1c1cccc(O)c1` (configuration not stated), the Potency in [1] was 39.8 µM (active); in [2], over 46 µM; in [3], over 46 µM.
With `CN(C)CC[C@H](c1ccc(Cl)cc1)c1ccccn1`, the activity change, negative = inhibition is 15.5% in assay [4] (at 17.2 µM (top of the series)); 10.2% and 11.2% in [4] (at 38 µM (top of the series)). Further, the Potency result in assay [1] is “inactive”. Also, the activity, negative = inhibition in assay [5] (at 17.2 µM (top of the series)) is 1.79%; in assay [5] (at 38 µM (top of the series)), 2.96%. Also, the Potency is > 46 µM and > 20.6 µM in [2]; > 46 µM and > 20.6 µM in [3].
Take `COc1cc2c(cc1OC)[C@@H]1C(=O)c3ccc4c(c3O[C@@H]1CO2)C=CC(C)(C)O4`: the Potency in assay [1] is 15.8 µM (active); in assay [2], over 46 µM; in assay [3] it was over 46 µM.
On to `CN(N=O)C(=O)N[C@H]1C(O)OC(CO)[C@@H](O)[C@H]1O` (some centres not stated), for which the Potency entry in [1] was “inactive”. Besides, the Potency in assay [2] and in assay [3] was over 46 µM in each case.
For `Cc1cc(O)c2c(c1)C(=O)c1cccc(O)c1C2=O`, the Potency in assay [6], in assay [7], in assay [8], in assay [9], in [10] and in [11] was over 92 µM each time. The result in [12], in assay [13], in [14], in assay [15], in assay [16] and in assay [17] was inactive. Moreover, the call in [18] and in assay [19] was inactive.
Turning to `CC(C)[C@H](CO)Nc1nc(Nc2cccc(Cl)c2)c2ncn(C(C)C)c2n1`, the activity change, negative = inhibition in [4] (at 38 µM (top of the series)) is -111% (active). Moreover, the Potency in assay [1] is 2 µM (active) and 316 nM (active); in [2], over 46 µM; in [3] it was over 46 µM. Besides, the activity, negative = inhibition in assay [5] (at 38 µM (top of the series)) was -81.5% (active).
Consider `Nc1nc2c(c(=O)[nH]1)N(C=O)[C@H](CNc1ccc(C(=O)N[C@@H](CCC(=O)O)C(=O)O)cc1)CN2`, for which the activity change, negative = inhibition in assay [4] (at 17.2 µM (top of the series)) is -9.84%; in assay [20] (at 17.2 µM (top of the series)), 4.7%. Moreover, the Potency result in assay [1] is “inactive”. Moreover, in assay [5] (at 17.2 µM (top of the series)), the activity, negative = inhibition is 7.59%. The Potency in assay [2] and in assay [3] was over 20.6 µM throughout.
On to `COc1cc2c(cc1O)CCC1C2CC[C@@]2(C)C1CC[C@@H]2O` (some centres not stated), for which the Potency in [2] and in assay [3] was over 46 µM in each case.
`COc1ccc2c(c1OC)C(=O)OC2[C@H]1c2c(cc3c(c2OC)OCO3)CCN1C` (some centres not stated): the activity change, negative = inhibition in assay [4] (at 17.2 µM (top of the series)) was -2.27%; in assay [4] (at 38 µM (top of the series)), -1.8%; in [20] (at 17.2 µM (top of the series)) it was -11.3%; in assay [20] (at 38 µM (top of the series)), -9.62%. Further, the Potency entry in [1] is “inactive”. Also, the activity, negative = inhibition is 4.57% in [5] (at 17.2 µM (top of the series)) and 2.78% in assay [5] (at 38 µM (top of the series)). Further, the Potency was > 46 µM and > 20.6 µM in [2]; > 46 µM and > 20.6 µM in assay [3].
As to `COc1ccc([C@@H]2CNC(=O)C2)cc1OC1CCCC1`, the activity change, negative = inhibition in assay [4] (at 17.2 µM (top of the series)) was -7.88%; in assay [4] (at 38 µM (top of the series)), -7.79%; in assay [20] (at 17.2 µM (top of the series)) it was 2.36%; in assay [20] (at 38 µM (top of the series)), 11.5%. In addition, the activity, negative = inhibition in [5] (at 17.2 µM (top of the series)) was -9.88%; in [5] (at 38 µM (top of the series)), -0.129%. The Potency was > 46 µM and > 20.6 µM in assay [2]; > 46 µM and > 20.6 µM in [3].
`CC(Oc1ccc(O)cc1)(P(=O)(O)O)P(=O)(O)O`: the Potency entry in assay [1] was “inactive”. Moreover, the Potency in assay [2] and in [3] was over 46 µM each time.
As to `CN1[C@H]2CC(OC(=O)[C@@H](CO)c3ccccc3)C[C@H]1[C@H]1O[C@H]12` (some centres not stated), the activity change, negative = inhibition in assay [4] (at 17.2 µM (top of the series)) is 19.5%; in [20] (at 17.2 µM (top of the series)), -45.8% (active). The activity, negative = inhibition in assay [5] (at 17.2 µM (top of the series)) was -3.14%.
As for `O=C(O)C=Cc1ccc(Cn2ccnc2)cc1`, the Potency in assay [2] and in assay [3] was over 46 µM throughout.
As for `c1coc(CNc2ncnc3nc[nH]c23)c1`, the activity change, negative = inhibition was 2.59% in assay [4] (at 17.2 µM (top of the series)) and 1.53% in assay [20] (at 17.2 µM (top of the series)). Further, the activity, negative = inhibition in assay [5] (at 17.2 µM (top of the series)) was -16.6%. Further, the Potency was > 20.6 µM and > 46 µM in [2]; > 20.6 µM and > 46 µM in assay [3].
Turning to `COc1cc2ncnc(Nc3cccc(Br)c3)c2cc1OC`, the Potency in assay [2] and in [3] was over 46 µM throughout.
For the compound `CCN1CCN(C(=O)N[C@H](C(=O)N[C@@H]2C(=O)N3C(C(=O)O)=C(CSc4nnnn4C)CS[C@@H]23)c2ccc(O)cc2)C(=O)C1=O`, the activity change, negative = inhibition was 6.77% in assay [4] (at 17.2 µM (top of the series)) and 3.22% in assay [20] (at 17.2 µM (top of the series)). Besides, the Potency entry in assay [1] was “inactive”. Besides, the activity, negative = inhibition in assay [5] (at 17.2 µM (top of the series)) was 8%.
